The text below walks through data of PubChem BioAssay (Tox21).

Values without a mark were called inactive. Results filed as inconclusive are left out. Activity calls are given as the source filed them. Unless noted, calls come from the whole dose curve; as a rule, active = well fitted curve in the direction sought with a large enough effect in the repeat runs; inconclusive = weak or mixed curves; inactive = no such curve, though single readings can be large; an effect the other way counts as inactive or inconclusive.

Assay [1] in a line: qHTS assay to identify small molecule antagonists of the sonic hedgehog signaling (Shh) pathway (AID 1259369; calls by dose curve; note: nearly all actives have a fitted effect of over 45% in size; note: potency is the fitted concentration of half-maximal effect). Put shortly:
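Gli1 transcriptional reporter (firefly Luc) in NIH/3T3 background, conditioned-medium activated. 24hr exposure, luminescence endpoint.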
(Quantitative high-throughput screening tests each substance at several concentrations.)

A short description of assay [2]: qHTS assay to identify small molecule agonists of the androgen receptor (AR) signaling pathway in the presence of an antagonist - cell viability counter screen (AID 1259379). Note: nearly all actives have a fitted effect of over 25% in size. Note: potency is the fitted concentration of half-maximal effect. The gist of the method:
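Counter screen for cell viability run in parallel with the AR agonist-mode luciferase assay. MDA-kb2 cells were co-treated with nilutamide (3.0uM final) and compounds, then incubated 16 hr at 37C, and CellTiter-Fluor fluorescence was measured.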

A short description of assay [3]: qHTS assay to identify small molecule agonists of the estrogen receptor beta (ER-beta) signaling pathway - cell viability counter screen (AID 1259380). Note: nearly all actives have a fitted effect of over 30% in size. Note: potency is the fitted concentration of half-maximal effect. The gist of the method: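 In this qHTS counter screen, HEK293T cells carrying an ER-beta/UAS beta-lactamase reporter, grown in 2% charcoal-stripped FBS, received compound for 16 hr; ATP-based CellTiter-Glo luminescence was then read after 30 min at room temperature.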

The target in assay [4] is Androgen receptor (Homo sapiens) (UniProt P10275). Briefly: qHTS assay to identify small molecule agonists of the androgen receptor (AR) signaling pathway in the presence of an antagonist (AID 1259381; calls by dose curve; note: nearly all actives have a fitted effect of over 15% in size; note: potency is the fitted concentration of half-maximal effect). The gist of the method: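 AR antagonist background: nilutamide 3.0uM final. Cell line: MDA-kb2, MMTV-driven luciferase, responsive to both AR and GR. Exposure 16hr, 37C, no CO2; ONE-Glo luminescence.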

A short description of assay [5]: qHTS assay to identify small molecule antagonists of the estrogen receptor beta (ER-beta) signaling pathway - cell viability counter screen (AID 1259382). Note: nearly all actives have a fitted effect of over 55% in size. Note: potency is the fitted concentration of half-maximal effect. Put shortly:
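HEK293T ER-beta-UAS-bla, 2% charcoal-stripped FBS; compounds + 1nM E2 16 hr 37C; CellTiter-Glo luminescence, 30 min RT.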

The nature of assay [6]: qHTS assay to identify small molecule agonists or antagonists of the thyroid stimulating hormone receptor (TSHR) signaling pathway - wild type cell line counter screen (AID 1259384; calls by dose curve). The gist of the method:
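Wild-type HEK293 cells were plated 18 h at 37 C/5% CO2, pin-dosed with compound plus Ro20-1724 medium, held 30 min at room temperature, then given cAMP-d2 and anti-cAMP-cryptate; fluorescence was read after 1 h. Fifteen concentrations, triplicate.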

Assay [7] addresses Thyrotropin receptor (Homo sapiens) (UniProt P16473). Briefly: qHTS assay to identify small molecule antagonists of the thyroid stimulating hormone receptor (TSHR) signaling pathway (AID 1259385; calls by dose curve; note: nearly all actives have a fitted effect of over 20% in size). Put shortly:
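TSHR-HEK293 cells were plated and held 18 h at 37C/5% CO2, then given compound plus Ro20-1724 and stimulated with TSH at 1.5 ng/mL final. After 30 min at room temperature, cAMP was detected with cAMP-d2/anti-cAMP-cryptate (1 h) by fluorescence.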

For assay [8], the target named is Progesterone receptor (Homo sapiens) (UniProt P06401). The experiment in a line: qHTS assay to identify small molecule agonists of the progesterone receptor (PR) signaling pathway (AID 1346784; calls by dose curve; note: nearly all actives have a fitted effect of over 30% in size; note: potency is the fitted concentration of half-maximal effect). The gist of the method: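 Reporter assay, GripTite PR-UAS-bla HEK 293T cells: 16 hr exposure to DMSO-dissolved compounds at 37C, 5% CO2, in steroid-depleted (2% charcoal-stripped FBS) medium; beta-lactamase measured by FRET fluorescence.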

For assay [9] the target is unchanged. Briefly: qHTS assay to identify small molecule antagonists of the progesterone receptor (PR) signaling pathway (AID 1346795; active = well fitted inhibition curve with a large enough effect in the signal ratio in the repeat runs, not every such curve was filed as active; the % refers to the signal ratio; note: potency is the fitted concentration of half-maximal effect). The gist of the method:
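Stimulus R5020 at 1 nM final; cells HEK293T PR-UAS-bla; medium with 2% charcoal-stripped FBS; compound exposure 16 hr at 37C, 5% CO2; detection by FRET beta-lactamase substrate, 2 hr, room temperature.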

A short description of assay [10]: qHTS assay to identify small molecule antagonists of the TGF-beta/Smad signaling pathway - cell viability counter screen (AID 1346824). Note: nearly all actives have a fitted effect of over 50% in size. Put shortly: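 SBE-bla HEK 293T cells were plated overnight at 37 C, then given compounds in DMSO plus TGF-beta1 (added as 0.25 ng/mL solution) for 5 hr. After the bla read, CellTiter-Glo was added to the same wells and luminescence read after 30 min at room temperature.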

Assay [11] in a line: qHTS assay to identify small molecule agonists of the TGF-beta/Smad signaling pathway - cell viability counter screen (AID 1346829). Note: top concentration of the series differs between compounds; nearly all actives have a fitted effect of over 45% in size. The gist of the method: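 Tox21 qHTS format: SBE-bla HEK 293T cells treated with DMSO-dissolved compounds for 5 hr; CellTiter-Glo luminescence after 30 min at room temperature.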
A short description of assay [12]: qHTS assay to identify small molecule agonists of the TGF-beta/Smad signaling pathway (AID 1346859; active = well fitted activation curve with a large enough effect in the signal ratio in the repeat runs, not every such curve was filed as active; the % refers to the signal ratio; note: series mostly up to about 77 µM). Put shortly: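 Screening used HEK 293T SBE-bla cells at 4,000/well. Test agents: 5 hr, 37 C. Detection: FRET substrate, 2 hr RT, then excitation 405 nm with emissions at 460 and 530 nm.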
The target in assay [13] is Estrogen receptor (Homo sapiens) (UniProt P03372). Briefly: qHTS assay to identify small molecule agonists of the estrogen receptor alpha (ER-alpha) signaling pathway in the presence of an antagonist (AID 1259383; calls by dose curve; note: top concentration of the series differs between compounds; nearly all actives have a fitted effect of over 15% in size). Put shortly: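 ER-alpha agonism measured under antagonist challenge: 10.0nM ICI-182,780 (final) plus compound, 15 concentrations, 22hr, VM7Luc4E2 ERE-luciferase cells. Read by luminescence.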

Assay [14] is described as follows: qHTS assay to identify small molecule agonists of the estrogen receptor alpha (ER-alpha) signaling pathway in the presence of an antagonist - cell viability counter screen (AID 1259386).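 Note: cells exposed to compounds for 22 h at 37 °C before the viability read; nearly all actives have a fitted effect of over 30% in size.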 Note: potency is the fitted concentration of half-maximal effect. Put shortly:
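Steps: 5-day stripped-FBS culture; seed and incubate 24hr; add ICI-182,780 (10.0nM final); pin 15-point compound titration; incubate 22hr at 37C; add CellTiter-Fluor at 21hr; read fluorescence.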

Assay [15] is described as follows: qHTS assay to identify small molecule antagonists of the progesterone receptor (PR) signaling pathway - cell viability counter screen (AID 1346798). Note: nearly all actives have a fitted effect of over 50% in size. Note: potency is the fitted concentration of half-maximal effect. The gist of the method: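 In the same plates used for the beta-lactamase readout, cell viability of compound- and R5020-treated PR-UAS-bla HEK293T cells (16 hr, 37C) was assessed by CellTiter-Glo luminescence.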
The nature of assay [16]: qHTS assay to identify small molecule agonists of the progesterone receptor (PR) signaling pathway - cell viability counter screen (AID 1346799; calls by dose curve; note: nearly all actives have a fitted effect of over 45% in size). Put shortly: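 Multiplexed viability read: CellTiter-Glo luminescence, 30 min RT, following LiveBLAzer FRET measurement on PR-UAS-bla HEK293T cells exposed to compounds 16 hr.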
Assay [17] addresses Thyrotropin-releasing hormone receptor (Homo sapiens) (UniProt P34981). Briefly: qHTS assay to identify small molecule antagonists of the thyrotropin-releasing hormone receptor (TRHR) signaling pathway (AID 1346877; active = well fitted inhibition curve with a large enough effect in the repeat runs, not every such curve was filed as active; note: series mostly up to about 51 µM). Put shortly:
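Human TRHR in HEK293 cells; inhibition of the intracellular calcium rise triggered by 1 nM TRH was followed by fluorescence over 3 min. Compounds were run at 15 concentrations, three replicates each.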

The target is the same in assay [18]. The experiment in a line: qHTS assay to identify small molecule agonists of the thyrotropin-releasing hormone receptor (TRHR) signaling pathway (AID 1346891; calls by dose curve; note: potency is the fitted concentration of half-maximal effect; for activation: series mostly up to about 58 µM). Put shortly: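 Readout was intracellular calcium fluorescence in TRHR-Hek293 cells. Cells were incubated 18 h, dye-loaded 2 h at 37 °C, and treated with compound in agonist mode.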

Androgen receptor (Homo sapiens), sequence (P10275 whole entry, looked up): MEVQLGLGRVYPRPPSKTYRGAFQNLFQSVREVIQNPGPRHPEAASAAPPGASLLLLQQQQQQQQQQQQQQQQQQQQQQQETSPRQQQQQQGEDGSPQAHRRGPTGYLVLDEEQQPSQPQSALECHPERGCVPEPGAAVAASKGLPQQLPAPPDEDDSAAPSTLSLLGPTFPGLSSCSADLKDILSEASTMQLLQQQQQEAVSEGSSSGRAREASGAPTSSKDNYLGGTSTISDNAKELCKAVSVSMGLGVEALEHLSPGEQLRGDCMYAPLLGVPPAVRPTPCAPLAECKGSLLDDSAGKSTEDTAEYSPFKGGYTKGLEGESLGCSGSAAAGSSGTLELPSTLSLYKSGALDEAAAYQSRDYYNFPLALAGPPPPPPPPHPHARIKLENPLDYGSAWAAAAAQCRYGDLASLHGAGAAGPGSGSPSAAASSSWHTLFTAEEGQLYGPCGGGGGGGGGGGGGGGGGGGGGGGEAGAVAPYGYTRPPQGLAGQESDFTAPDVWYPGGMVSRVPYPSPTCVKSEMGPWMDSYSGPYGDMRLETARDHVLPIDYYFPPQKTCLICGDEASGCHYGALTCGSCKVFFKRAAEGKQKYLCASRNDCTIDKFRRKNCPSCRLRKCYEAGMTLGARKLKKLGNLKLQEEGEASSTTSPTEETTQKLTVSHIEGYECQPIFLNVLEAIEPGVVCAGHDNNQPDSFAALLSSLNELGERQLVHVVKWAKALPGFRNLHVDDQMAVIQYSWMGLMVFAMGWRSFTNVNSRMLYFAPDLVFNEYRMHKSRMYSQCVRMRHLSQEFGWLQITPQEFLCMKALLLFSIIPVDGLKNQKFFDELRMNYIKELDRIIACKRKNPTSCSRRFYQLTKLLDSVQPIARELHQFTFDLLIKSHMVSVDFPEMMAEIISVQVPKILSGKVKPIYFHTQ
Progesterone receptor (Homo sapiens), sequence (P06401 whole entry, looked up): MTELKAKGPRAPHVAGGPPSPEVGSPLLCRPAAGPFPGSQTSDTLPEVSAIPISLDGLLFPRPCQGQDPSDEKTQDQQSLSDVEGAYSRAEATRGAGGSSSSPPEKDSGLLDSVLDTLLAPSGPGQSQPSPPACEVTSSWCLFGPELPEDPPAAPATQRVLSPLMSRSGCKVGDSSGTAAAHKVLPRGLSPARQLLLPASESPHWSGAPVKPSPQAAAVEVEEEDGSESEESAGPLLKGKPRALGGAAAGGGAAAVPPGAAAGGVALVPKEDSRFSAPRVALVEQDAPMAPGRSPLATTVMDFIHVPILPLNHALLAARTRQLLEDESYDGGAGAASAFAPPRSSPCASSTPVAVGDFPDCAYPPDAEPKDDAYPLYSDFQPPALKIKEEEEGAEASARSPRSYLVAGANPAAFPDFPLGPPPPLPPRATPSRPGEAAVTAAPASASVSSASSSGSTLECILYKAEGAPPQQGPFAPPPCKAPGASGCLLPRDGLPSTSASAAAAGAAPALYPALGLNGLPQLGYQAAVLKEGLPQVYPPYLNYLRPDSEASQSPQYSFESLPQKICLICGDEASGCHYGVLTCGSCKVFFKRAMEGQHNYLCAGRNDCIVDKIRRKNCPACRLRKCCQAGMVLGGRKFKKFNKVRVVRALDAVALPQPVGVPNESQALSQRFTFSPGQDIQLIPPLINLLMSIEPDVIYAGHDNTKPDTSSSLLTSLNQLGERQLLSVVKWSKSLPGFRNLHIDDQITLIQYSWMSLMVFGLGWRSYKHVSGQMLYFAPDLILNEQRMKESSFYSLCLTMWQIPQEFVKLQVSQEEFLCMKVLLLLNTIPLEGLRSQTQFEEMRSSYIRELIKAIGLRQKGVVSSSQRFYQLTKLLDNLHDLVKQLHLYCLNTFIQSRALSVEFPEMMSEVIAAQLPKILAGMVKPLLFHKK
Thyrotropin receptor (Homo sapiens), sequence (P16473 whole entry, looked up): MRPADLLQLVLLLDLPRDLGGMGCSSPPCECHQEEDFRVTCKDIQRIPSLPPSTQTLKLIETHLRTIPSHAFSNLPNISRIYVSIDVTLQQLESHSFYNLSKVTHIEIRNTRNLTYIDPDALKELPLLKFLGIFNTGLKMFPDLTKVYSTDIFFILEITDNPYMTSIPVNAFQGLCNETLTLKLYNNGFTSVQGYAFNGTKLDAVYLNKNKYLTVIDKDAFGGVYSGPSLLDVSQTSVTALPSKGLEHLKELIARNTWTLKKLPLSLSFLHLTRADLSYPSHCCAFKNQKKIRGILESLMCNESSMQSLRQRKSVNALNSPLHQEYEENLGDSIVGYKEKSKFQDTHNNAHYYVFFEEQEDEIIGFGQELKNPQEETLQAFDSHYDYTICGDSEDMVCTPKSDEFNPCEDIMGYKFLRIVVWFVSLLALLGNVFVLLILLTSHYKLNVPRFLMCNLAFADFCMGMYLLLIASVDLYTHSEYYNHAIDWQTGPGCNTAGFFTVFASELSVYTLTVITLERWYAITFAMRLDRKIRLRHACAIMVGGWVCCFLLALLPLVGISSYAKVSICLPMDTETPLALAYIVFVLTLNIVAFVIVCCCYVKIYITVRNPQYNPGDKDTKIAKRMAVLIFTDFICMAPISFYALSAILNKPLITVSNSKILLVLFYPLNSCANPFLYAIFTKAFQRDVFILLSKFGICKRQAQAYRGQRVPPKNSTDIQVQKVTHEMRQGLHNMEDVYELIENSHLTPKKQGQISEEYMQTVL
Thyrotropin-releasing hormone receptor (Homo sapiens), sequence (P34981 whole entry, looked up): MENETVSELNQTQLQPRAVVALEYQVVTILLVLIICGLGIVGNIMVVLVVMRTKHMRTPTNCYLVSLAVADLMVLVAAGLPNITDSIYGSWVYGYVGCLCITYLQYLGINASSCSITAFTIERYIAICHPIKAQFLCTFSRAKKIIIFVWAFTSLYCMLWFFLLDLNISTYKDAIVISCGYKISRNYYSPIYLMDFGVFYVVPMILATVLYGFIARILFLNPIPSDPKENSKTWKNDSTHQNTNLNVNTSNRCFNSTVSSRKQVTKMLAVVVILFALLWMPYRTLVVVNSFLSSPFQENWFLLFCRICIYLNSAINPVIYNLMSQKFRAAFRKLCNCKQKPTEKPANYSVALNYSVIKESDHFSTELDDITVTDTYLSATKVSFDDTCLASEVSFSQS
Estrogen receptor (Homo sapiens), sequence (P03372 whole entry, looked up): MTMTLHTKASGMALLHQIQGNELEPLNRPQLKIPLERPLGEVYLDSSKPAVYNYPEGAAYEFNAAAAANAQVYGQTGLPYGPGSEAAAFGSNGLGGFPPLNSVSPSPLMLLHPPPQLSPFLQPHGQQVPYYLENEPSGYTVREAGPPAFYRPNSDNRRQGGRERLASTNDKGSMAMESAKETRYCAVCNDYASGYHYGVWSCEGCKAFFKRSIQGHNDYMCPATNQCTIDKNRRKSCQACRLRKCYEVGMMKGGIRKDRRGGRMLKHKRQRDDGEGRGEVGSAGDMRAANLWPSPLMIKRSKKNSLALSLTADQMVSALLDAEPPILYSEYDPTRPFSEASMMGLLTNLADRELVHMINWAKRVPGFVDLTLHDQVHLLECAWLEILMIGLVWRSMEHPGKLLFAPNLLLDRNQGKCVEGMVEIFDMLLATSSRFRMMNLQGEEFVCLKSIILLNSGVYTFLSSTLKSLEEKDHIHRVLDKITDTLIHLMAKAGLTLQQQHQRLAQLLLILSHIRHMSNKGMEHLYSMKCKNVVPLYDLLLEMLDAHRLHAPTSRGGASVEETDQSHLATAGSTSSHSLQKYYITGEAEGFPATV

Take `Cc1cccc(Nc2ccccc2)c1`: the Potency result in assay [1], in [2], in assay [3], in assay [4], in [5] and in assay [6] was “inactive” each time. The Potency result in assay [7], in assay [8], in assay [9], in [10] and in assay [12] was “inactive” throughout. The call in [11] was inactive.

`Cc1cccc(C)c1OCC(=O)N[C@@H](Cc1ccccc1)[C@@H](O)C[C@H](Cc1ccccc1)NC(=O)[C@H](C(C)C)N1CCCNC1=O`: the Potency in assay [1] was 29.8 µM (active); in assay [3], 23.7 µM (active); in [5], 23.7 µM (active); in assay [14], 29.8 µM (active); in assay [15] it was 29.8 µM (active). Besides, the Potency result in assay [4], in [13], in assay [6], in assay [7] and in assay [10] was “inactive” in each case.

Regarding `O=C(c1ccc(F)cc1)C1CCN(CCn2c(=S)[nH]c3ccccc3c2=O)CC1`, the Potency result in assay [1], in assay [2], in assay [4], in assay [6], in assay [7] and in assay [8] was “inactive” in each case. For the same molecule, the Potency entry in [16], in assay [10] and in [18] was “inactive” throughout. Further, the call in assay [11] and in [17] was inactive.

With `Brc1c2ccccc2cc2ccccc12`, the Potency entry in assay [1], in assay [2], in [13], in [6], in [14] and in assay [10] was “inactive” throughout. In addition, the Potency in [3] was 61.8 µM (active). The result in assay [11] was inactive.

As to `CC(C)O.CC(C)O.CCOC(=O)/C=C(\C)O.CCOC(=O)/C=C(\C)O.[Ti]`, the Potency result in [1], in assay [2], in assay [3], in assay [5], in assay [7] and in [14] was “inactive” throughout. In addition, the Potency result in assay [8], in assay [9], in [15], in assay [16] and in [10] was “inactive” throughout. Also, the result in assay [11] was inactive.

On to `CCN(CC)CCOC(=O)C(Cc1cccc2ccccc12)CC1CCCO1` (stereo unspecified), for which the Potency result in [1], in assay [2], in assay [5], in assay [8], in [9] and in [15] was “inactive” throughout. For the same molecule, the Potency result in assay [10], in [12] and in assay [18] was “inactive” throughout. The call in assay [11] and in [17] was inactive.

Take `OC(C#CCN1CCCC1)(c1ccccc1)c1ccccc1`: the Potency in assay [1] was 3.76 µM (active). The Potency result in assay [2], in assay [3], in [5], in assay [7], in [14] and in assay [8] was “inactive” throughout. Further, the Potency result in [9], in assay [16], in assay [10], in assay [12] and in [18] was “inactive” throughout. Also, the molecule was classed as inactive in [11] and in assay [17].

As for `CCCCC(=O)OCC(=O)[C@H]1[C@H](C)C[C@H]2[C@@H]3C[C@H](F)C4=CC(=O)C=C[C@]4(C)[C@@]3(F)[C@@H](O)C[C@@]21C`, the Potency result in assay [1], in assay [2], in assay [5], in assay [13], in assay [6] and in [7] was “inactive” in each case. Moreover, the Potency entry in assay [14], in assay [9], in assay [15], in assay [10] and in assay [12] was “inactive” each time. Further, the Potency in assay [4] is 0.0067 µM (active); in assay [8], 0.0133 µM (active). For the same molecule, the result in assay [11] was inactive.

On to `C=CC1CC2C=CC1C2` (stereo unspecified), for which the Potency result in [1], in assay [2], in assay [3], in [5], in [13] and in assay [14] was “inactive” in each case. The Potency entry in assay [8], in assay [9], in assay [16], in [10], in assay [12] and in assay [18] was “inactive” in each case. Moreover, the outcome in [11] and in assay [17] was inactive.

As to `Cc1c(N)cccc1[N+](=O)[O-]`, the Potency result in assay [1], in assay [2], in [3], in assay [13], in [6] and in assay [7] was “inactive” in each case. Further, the Potency entry in assay [14], in assay [15], in assay [10] and in [12] was “inactive” in each case. In assay [11], the molecule was classed as inactive.

Take `CC1=CC=C(C(C)C)CC1`: the Potency entry in assay [1], in assay [2], in assay [3], in assay [5], in assay [13] and in [14] was “inactive” each time. For the same molecule, the Potency result in assay [8], in [15], in assay [16], in assay [10] and in assay [12] was “inactive” in each case. Further, the molecule was classed as inactive in [11].

On to `CC/C=C\CCOC(=O)CC`, for which the Potency result in assay [1], in assay [2], in assay [3], in [6], in [7] and in assay [14] was “inactive” each time. In addition, the Potency entry in assay [8], in assay [15], in assay [16] and in [12] was “inactive” throughout. Also, the outcome in assay [11] and in assay [17] was inactive.

Take `CCC(C)O` (stereo unspecified): the Potency result in assay [1], in assay [2], in [3], in assay [6], in assay [7] and in assay [14] was “inactive” throughout. For the same molecule, the Potency entry in assay [9], in assay [15], in [10] and in assay [12] was “inactive” each time. Besides, the outcome in assay [11] and in assay [17] was inactive.

Regarding `CCCCCCc1ccc(-c2ccc(C#N)cc2)cc1`, the Potency result in assay [1], in assay [2], in [5], in assay [6], in [7] and in assay [14] was “inactive” in each case. In addition, the Potency result in assay [15] and in assay [10] was “inactive” in each case. In assay [9], the Potency was 21.3 µM (active). For the same molecule, the molecule was classed as inactive in [11].

Consider `CCN(CC)c1ccc2c(-c3ccccc3C(=O)O)c3ccc(=[N+](CC)CC)cc-3oc2c1`, for which the Potency in [1] is 34.4 µM (active); in [2] it was 9.69 µM (active); in assay [3] it was 8.63 µM (active); in [18] it was 34.7 µM (active). The Potency result in assay [13], in [9] and in assay [12] was “inactive” in each case. Moreover, the outcome in [11] and in assay [17] was inactive.

On to `O=C(OCCc1ccccc1)c1ccccc1`, for which the Potency result in assay [1], in assay [2], in [3], in [5], in [6] and in assay [7] was “inactive” in each case. In addition, the Potency entry in assay [14], in [8], in [15], in [10], in [12] and in assay [18] was “inactive” throughout. Further, the call in assay [11] and in [17] was inactive.
